The values below come from PubChem BioAssay (NCI).

Test systems include SR leukemia; RPMI-8226 leukemia; OVCAR-8 ovarian; OVCAR-5 ovarian; OVCAR-4 ovarian; SK-OV-3 ovarian; IGROV1 ovarian; HS 578T breast; NCI/ADR-RES ovarian; T-47D breast; BT-549 breast; MDA-MB-435 melanoma; SW-620 colon; MCF7 breast; HCT-116 colon; HCC-2998 colon; KM12 colon.
Holding throughout (experiment): NCI-60 one-dose screen, 48 h (100 = growth as untreated, 0 = no growth, -100 = all killed)
Holding throughout (settings): 10 µM unless noted

The panel holds about 83,000 compounds, 20% with a hit somewhere; the sample as a whole holds those more often.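 Each cell line was grown in a 96-well plate and treated with one concentration of compound for 48 hours. Values below 10 were considered active.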 A number with no mark means an inactive call. Activity calls are given as the source filed them.

Turning to `CS(=O)c1nccc(-c2c(-c3ccc(F)c(OCc4ccccc4)c3)nc3sccn23)n1` (stereo unspecified), the growth with SR leukemia was -1.23% (active); in the assay with RPMI-8226 leukemia, 60.6%; in the assay on OVCAR-8 ovarian, 96.1%; in the assay with OVCAR-5 ovarian, 104%; with OVCAR-4 ovarian, 102%; in the assay with SK-OV-3 ovarian, 114%. The growth is 68.7% with IGROV1 ovarian; 101% with HS 578T breast; 102% in the assay on NCI/ADR-RES ovarian; -11.6% (active) in the assay with T-47D breast; 109% in the assay on BT-549 breast; 104% with MDA-MB-435 melanoma. In addition, the growth was 87.9% with SW-620 colon; -44.7% (active) in the assay on MCF7 breast; 63.6% with HCT-116 colon; 50.4% with HCC-2998 colon; 77% in the assay with KM12 colon.

For `O=C1Nc2cc(OC(F)(F)F)ccc2Oc2ccc(-c3ccnc(N4CCNCC4)c3)cc21`, the growth is -44% (active) in the assay on SR leukemia; -50.9% (active) in the assay on RPMI-8226 leukemia; 20.9% in the assay with OVCAR-8 ovarian; 14.7% in the assay with OVCAR-5 ovarian; 48% in the assay on OVCAR-4 ovarian; 20.5% with SK-OV-3 ovarian. The growth with IGROV1 ovarian was -1.58% (active); in the assay on HS 578T breast, 2.5% (active); with NCI/ADR-RES ovarian, 5.35% (active); in the assay on T-47D breast it was -61.9% (active); in the assay with BT-549 breast it was -4.26% (active); with MDA-MB-435 melanoma, -95.7% (active). The growth in the assay on SW-620 colon was -91.8% (active); in the assay with MCF7 breast, -55.7% (active); in the assay on HCT-116 colon, -91.4% (active); in the assay with HCC-2998 colon it was -76.8% (active); with KM12 colon, -10.6% (active).

Turning to `CC(C)(C)CC(C)(C)n1nnnc1C(Nc1ccccc1)c1cc2cccc3ccc4cccc1c4c32` (stereo unspecified), the growth with SR leukemia was 82.3%; with RPMI-8226 leukemia, 82.2%; in the assay on OVCAR-8 ovarian it was 86.4%; in the assay with OVCAR-5 ovarian, 85.3%; in the assay with OVCAR-4 ovarian, 82.7%; in the assay on SK-OV-3 ovarian, 87.1%. For the same molecule, the growth in the assay on IGROV1 ovarian was 92.6%; in the assay on HS 578T breast, 90.3%; with NCI/ADR-RES ovarian, 81.7%; in the assay with T-47D breast, 55.7%; in the assay with BT-549 breast, 130%; with MDA-MB-435 melanoma, 83.6%. Moreover, the growth was 82.3% with SW-620 colon; 61.6% in the assay with MCF7 breast; 45.1% in the assay with HCT-116 colon; 90.8% in the assay on HCC-2998 colon; 86.7% in the assay with KM12 colon.

In the case of `COc1cc2oc(-c3cccc(NC(=O)c4cc(NC(=O)[C@H](C)NC(=O)OC(C)(C)C)ccc4C)c3)cc(=O)c2c(OC)c1OC`, the growth in the assay on SR leukemia is 25.1%; in the assay with RPMI-8226 leukemia it was 45%; in the assay on OVCAR-8 ovarian, 42.6%; with OVCAR-5 ovarian, 110%; in the assay with OVCAR-4 ovarian, 63.9%; with SK-OV-3 ovarian, 115%. In addition, the growth is 60.6% in the assay with IGROV1 ovarian; 38.2% in the assay on HS 578T breast; 87.3% in the assay on NCI/ADR-RES ovarian; 28.2% with T-47D breast; 84.9% in the assay with BT-549 breast; 90% in the assay on MDA-MB-435 melanoma. Besides, the growth in the assay with SW-620 colon was 92.9%; in the assay on MCF7 breast, 67%; in the assay with HCT-116 colon, 58%; in the assay with HCC-2998 colon it was 78.6%; with KM12 colon, 71.1%.

As for `CCc1ccc(NC(=O)N[C@@H](Cc2cc(F)cc(F)c2)C(=O)N[C@@H]2C(=O)N3CCC[C@H]3C(=O)N3CCO[C@H](C)[C@H]3C(=O)N[C@@H](CO)C(=O)N3C[C@H](C)C[C@H]3C(=O)O[C@H]2C)c(F)c1`, the growth was 32% in the assay on SR leukemia; 17% with RPMI-8226 leukemia; 22.9% in the assay with OVCAR-8 ovarian; 35.9% in the assay with OVCAR-5 ovarian; 22.9% with OVCAR-4 ovarian; 26.3% in the assay on SK-OV-3 ovarian. Further, the growth is 39.5% in the assay with IGROV1 ovarian; 35.8% with HS 578T breast; 70% in the assay on NCI/ADR-RES ovarian; 35.7% in the assay with T-47D breast; 33.3% in the assay with BT-549 breast; 20.3% in the assay on MDA-MB-435 melanoma. Moreover, the growth in the assay on SW-620 colon was 35.7%; in the assay on MCF7 breast it was 15.7%; in the assay on HCT-116 colon it was 11.6%; in the assay on HCC-2998 colon, 26%; in the assay on KM12 colon, 39.6%.

As to `CCN1C(=O)N(CC)C2SC(N/N=C/c3cccs3)=NC21` (stereo unspecified), the growth with SR leukemia was 15.1%; with RPMI-8226 leukemia, 23.3%; in the assay on OVCAR-8 ovarian, -4.75% (active); with OVCAR-5 ovarian, 43.6%; with OVCAR-4 ovarian, 62.5%; in the assay on SK-OV-3 ovarian, 31.9%. Moreover, the growth was 23.7% with IGROV1 ovarian; 15.4% with HS 578T breast; -0.335% (active) with NCI/ADR-RES ovarian; 68.8% with T-47D breast; -40% (active) in the assay on BT-549 breast; -31.7% (active) with MDA-MB-435 melanoma. In addition, the growth in the assay with SW-620 colon is 19.8%; in the assay with MCF7 breast it was 17.3%; in the assay with HCT-116 colon, 3.01% (active); in the assay on HCC-2998 colon, 15.4%; in the assay on KM12 colon, 6.21% (active).

With `CNC(=O)c1cc(Oc2ccc3nc(NC(=O)c4cc(C)cc(C)c4)sc3c2)ccn1`, the growth was 30.9% in the assay with SR leukemia; 51.9% in the assay on RPMI-8226 leukemia; 91.1% with OVCAR-8 ovarian; 104% in the assay with OVCAR-5 ovarian; 77% in the assay on OVCAR-4 ovarian; 97.4% in the assay on SK-OV-3 ovarian. In addition, the growth in the assay with IGROV1 ovarian is 88.7%; with HS 578T breast, 85.8%; with NCI/ADR-RES ovarian, 76%; in the assay on T-47D breast, 80.1%; in the assay on BT-549 breast, 11.6%; with MDA-MB-435 melanoma it was 40.6%. Moreover, the growth with SW-620 colon is 92.7%; with MCF7 breast it was 82%; in the assay with HCT-116 colon, 32.9%; with HCC-2998 colon, 103%; in the assay on KM12 colon it was 91.3%.

Turning to `O=C(N/N=C\c1ccc(Cl)cc1)c1ccc2nc(-c3ccc(Br)cc3)[nH]c2c1`, the growth in the assay with SR leukemia was -8.2% (active); with RPMI-8226 leukemia, -8.35% (active); with OVCAR-8 ovarian, -14.4% (active); in the assay on OVCAR-5 ovarian, 36.8%; with OVCAR-4 ovarian, -44.1% (active); in the assay on SK-OV-3 ovarian it was 79.1%. In addition, the growth with IGROV1 ovarian is -43.6% (active); with HS 578T breast, 15.6%; with NCI/ADR-RES ovarian, 35.7%; in the assay with T-47D breast, 0.0838% (active); in the assay on BT-549 breast, 97.7%; in the assay with MDA-MB-435 melanoma, 3.54% (active). For the same molecule, the growth with SW-620 colon was -49.3% (active); with MCF7 breast it was -33.2% (active); in the assay on HCT-116 colon, -86.8% (active); with HCC-2998 colon, -42.5% (active); in the assay on KM12 colon, -23.2% (active).
